# An excerpt weighted towards active compounds, which were near 1.6% of everything screened.
# KCNQ2 pot = potentiators of rat KCNQ2 potassium channel | Potassium voltage-gated channel subfamily KQT member 2 (Rattus norvegicus), O88943 | CHO-K1 KCNQ2, FluxOR thallium flux fluorescence; hits give high values | B-score at 10 µM | hit rate 0.54% among 310,000 | AID 2239, 2010;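 active means fluorescence ratio B-score at least 3 SD of library B-scores, with initial fluorescence B-score within 3 of them, cut at about 5.3 in these data; same plate scores as AID 2156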;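 further: B-score of peak minus minimum over baseline fluorescence ratio after K+ and Tl+ stimulus; positive B-score means potentiation of KCNQ2 with more thallium influx and brighter signal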
# KCNQ2 inh = rat KCNQ2 potassium channel inhibitors, primary screen, cell-based, CHO-K1, FluxOR thallium flux, B-score; 20 min; hits give low values; B-score at 10 µM; hit rate 1.1% among 310,000;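 active means fluorescence ratio B-score at most minus 3 library SDs, with starting brightness B-score within 2 library SDs, cut at about -5.5 in these data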
# Kir21 confirm = mouse Kir2.1 channel blockers, retest, confirmation, cell-based, FluxOR thallium flux, duplicate | Kir2.1-expressing cells, FluxOR thallium flux fluorescence; hits give low values | hit rate 41% among 2,300 | Tl flux remaining, % of negative control (hits give low values), % at 10 µM | shares compounds with KCNQ2 pot;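 active means Primary-screen hit whose thallium flux fell at least 3 control SD below untreated wells in both duplicates, with normal baseline fluorescence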
# HEK293 Tl flux = parental HEK293 activity in Kir2.1 inhibitor counter-screen. shares compounds with KCNQ2 pot. parental HEK293 cells, FluxOR thallium flux fluorescence; 0% = unstimulated blank wells. FluxOR signal as % of negative control (100 = no effect), % at 10 µM. hit rate 19% among 2,300. AID 2105;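 active means dye signal at least 3 control SD above or below untreated wells in both duplicates, raw fluorescence within 3, either direction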;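 further: percent is based on the flux ratio of peak minus minimum fluorescence over baseline F0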
# CHO-K1 ctr = nonspecific thallium flux increase in parental CHO-K1, confirmation, counter-screen for KCNQ2 potentiator project, cell-based, FluxOR thallium flux, duplicate. parental CHO-K1 cells, FluxOR thallium flux fluorescence; zero = vehicle mean+3SD, 100% = vehicle-minus-blank window. hit rate 43% among 1,200. shares compounds with KCNQ2 pot. activity increase over 3SD of controls, % at 10 µM;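 active means signal rise of at least 3 SD above the untreated control mean, in both duplicate wells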;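 further: counter screen of KCNQ2 potentiator hits so any rise reflects channel-independent effects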
# KCNQ1 sel pot = human KCNQ1 channel potentiation off-target, confirmation, selectivity assay for KCNQ2 potentiator project, cell-based, CHO, FluxOR thallium flux; AID 2283, 2010; activation over 3SD threshold, % at 10 µM; CHO KCNQ1 stable, FluxOR thallium flux fluorescence; beyond 3SD, as % of vehicle-control signal; shares compounds with KCNQ2 pot; hit rate 28% among 1,200;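 active means fluorescence ratio rise of at least 3 SD of vehicle wells above their mean, in both replicate wells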
# Target sequence (P51787 whole entry, looked up): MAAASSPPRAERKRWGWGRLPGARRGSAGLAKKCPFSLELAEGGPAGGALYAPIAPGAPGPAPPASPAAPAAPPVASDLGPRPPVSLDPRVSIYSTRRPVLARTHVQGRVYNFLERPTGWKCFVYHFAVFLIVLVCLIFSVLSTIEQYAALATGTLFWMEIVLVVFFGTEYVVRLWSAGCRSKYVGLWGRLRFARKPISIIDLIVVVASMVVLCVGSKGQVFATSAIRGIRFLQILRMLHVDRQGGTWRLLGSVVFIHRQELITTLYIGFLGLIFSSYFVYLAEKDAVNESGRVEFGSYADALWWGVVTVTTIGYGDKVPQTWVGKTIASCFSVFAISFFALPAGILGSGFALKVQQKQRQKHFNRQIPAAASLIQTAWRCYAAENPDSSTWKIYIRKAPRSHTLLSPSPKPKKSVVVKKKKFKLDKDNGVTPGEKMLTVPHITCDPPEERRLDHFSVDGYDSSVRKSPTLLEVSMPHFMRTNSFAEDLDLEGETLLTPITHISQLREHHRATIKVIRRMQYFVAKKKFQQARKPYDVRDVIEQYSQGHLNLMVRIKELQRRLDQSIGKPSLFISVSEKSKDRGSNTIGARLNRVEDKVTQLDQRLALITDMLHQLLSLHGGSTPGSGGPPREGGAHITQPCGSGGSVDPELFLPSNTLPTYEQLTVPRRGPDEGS
# KCNQ2 pot conf = rat KCNQ2 channel potentiators, confirmation, cell-based, CHO, FluxOR thallium flux, duplicate; potentiation, less the hit threshold, % at 10 µM; shares compounds with KCNQ2 pot; CHO-KCNQ2 cells, FluxOR thallium flux fluorescence; hit rate 68% among 1,200; AID 2287, 2010;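 active means fluorescence ratio rising 3 SD or more over the vehicle control mean in both replicates, plus primary screen hit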;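 further: peak minus minimum thallium fluorescence divided by baseline after K/Tl stimulus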
# Kir21 spec = mouse Kir2.1 channel activation off-target, confirmation, selectivity assay for KCNQ2 potentiator project, cell-based, HEK293, FluxOR thallium flux; shares compounds with KCNQ2 pot; HEK293 Kir2.1, FluxOR thallium flux fluorescence; activity over 3SD threshold, % at 10 µM; hit rate 2% among 1,200; AID 2345, 2010;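 active means fluorescence ratio rise of at least 3 SD above the vehicle-control mean, seen in both replicates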
# KCNQ2 W236L MoA = potentiators of retigabine-insensitive KCNQ2 W236L, mechanism study for KCNQ2 potentiator project, cell-based, rat KCNQ2 W236L, CHO, automated patch clamp | shares compounds with KCNQ2 pot | automated patch clamp current | current increase over 3SD of negative controls (%), hits give high values, % at 25 µM | hit rate 10% among 940 | AID 2558, 2010;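 active means current increase at least 3 SD of the untreated controls above them in both duplicate recordings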
# Hits are given with their value; . = inactive; / = no result shown.
SMILES,KCNQ2 pot,KCNQ2 inh,Kir21 confirm,HEK293 Tl flux,others
CCNc1nc(SCC(=O)Nc2ccc(Cl)c(Cl)c2)nc(N2CCOCC2)n1,.,.,/,/,
Cc1ccc([N+](=O)[O-])cc1NC(=S)NCCc1ccccc1,/,.,/,/,
COc1ccc(CCNCC(O)COc2ccc(Cl)cc2)cc1OC (stereo not given),.,.,/,/,
COC(=O)c1sc(NC(=O)c2ccc(Cn3cc(Cl)cn3)o2)c(C#N)c1C,.,.,/,/,
O=C1CC(N2CCC(Cc3ccccc3)CC2)C(=O)N1CCc1ccccc1 (stereo not given),5.7,.,.,.,CHO-K1 ctr=.;KCNQ1 sel pot=.;KCNQ2 pot conf=7.5;Kir21 spec=.;KCNQ2 W236L MoA=.
O=C(Nc1cccnc1)Nc1cccc(F)c1,6.7,.,.,.,CHO-K1 ctr=2.5;KCNQ1 sel pot=7.3;KCNQ2 pot conf=16;Kir21 spec=.;KCNQ2 W236L MoA=18%
CSc1ccccc1C(=O)N(C)Cc1ccccc1,/,.,/,/,
Brc1csc(C=Nc2ccc3c(c2)OCCOCCOCCOCCO3)c1,.,.,/,/,
COc1ccccc1CCNC(=O)COc1cccc2c1OC(C)(C)C2,/,.,49.5%,62.5%,
Cc1cccc(CSc2nnc(CCNC(=O)OC(C)(C)C)o2)c1,/,.,33%,.,
Cc1cc(O)c(C(C)C)cc1NS(=O)(=O)c1ccccc1,/,.,45%,.,
Cc1ccc(S(=O)(=O)NCc2ccccc2)cc1C(=O)N1CCCCC1,.,.,/,/,
Nc1nnnn1/N=C/c1ccc(F)cc1,.,.,/,/,
CCCCCCC(O)(c1ccc(OC)cc1)C(CN1CCOCC1)c1ccccc1 (stereo not given),6.37,.,.,.,CHO-K1 ctr=.;KCNQ1 sel pot=.;KCNQ2 pot conf=6.2;Kir21 spec=.;KCNQ2 W236L MoA=.
Cc1ccc(SCCNC(=S)Nc2cc(C)cc(C)c2)cc1,/,.,/,/,
O=C(COC(=O)CCSc1ccc(Cl)cc1)NCCc1ccccc1,/,.,/,/,
Cc1c(-c2ccccc2)nc2ccccc2c1C(=O)O,.,.,/,/,
NC(=O)c1ccccc1NC(=O)CC12CC3CC(CC(Br)(C3)C1)C2,.,.,/,/,
O=[N+]([O-])c1cccc(-c2nnc(-c3ccccc3F)o2)c1,/,.,/,/,
COc1ccc(C(=O)Nc2ccnc(-c3cccnc3)n2)cc1,5.3,.,.,.,CHO-K1 ctr=.;KCNQ1 sel pot=.;KCNQ2 pot conf=.;Kir21 spec=.
Cc1ccc(S(=O)(=O)NCc2ccccc2C)cc1,/,.,/,/,
COc1ccc(OC)c(/C=N\NC(=O)c2cc3c(ccc4ccccc43)o2)c1,.,.,/,/,
COc1ccc(-c2csc(NC(=O)CSCc3c(C)noc3C)n2)c(OC)c1,/,.,/,/,
CCN1CCN(CCNC(=O)CSCc2nc(-c3ccc(OC)c(OC)c3)oc2C)CC1,10,.,.,.,CHO-K1 ctr=22;KCNQ1 sel pot=.;KCNQ2 pot conf=.;Kir21 spec=.
CCC(=O)N(Cc1ccco1)c1nc(-c2ccc(OC)cc2)cs1,/,.,/,/,
SMILES,KCNQ2 pot,KCNQ2 inh,Kir21 confirm,HEK293 Tl flux,others
O=C(c1nc2ccccn2c1CN1CCCC(O)C1)N1CCN(C2CCCCC2)CC1 (stereo not given),/,.,/,/,
CCCOc1ccc(OCCOCCN2CCc3ccccc3C2)cc1,.,.,60.5%,.,
COc1cc(/C=C/c2ccc3cccc(O)c3n2)c(Br)cc1O,6.37,.,.,71.0%,CHO-K1 ctr=5.7;KCNQ1 sel pot=.;KCNQ2 pot conf=.;Kir21 spec=.
Cc1ccc(S(=O)(=O)N2CCOC2CNC(=O)C(=O)NCCN(C)C)cc1 (stereo not given),/,.,/,/,
Cc1ccc(S(=O)(=O)N2c3ccccc3OCC2C(C)(C)C)cc1 (stereo not given),/,.,/,/,
O=C(O)COc1ccccc1/C=N/NC(=O)CSc1nc2ccccc2n1Cc1ccccc1Cl,.,.,.,73%,
CSc1ccc(CN(C)C(C)C(=O)NCc2ccccc2)cc1 (stereo not given),/,.,34%,.,
CCCCNC(=S)NC(=O)c1ccc([N+](=O)[O-])cc1,8.8,.,.,188%,CHO-K1 ctr=2.5;KCNQ1 sel pot=14;KCNQ2 pot conf=10;Kir21 spec=.;KCNQ2 W236L MoA=.
COC(=O)c1c(NC(=O)CN2CCN(c3ncccn3)CC2)sc(C(N)=O)c1C,/,.,/,/,
Cc1cc(C)c(NC(=O)c2ccccc2CCc2ccccc2)c(C)c1,/,.,/,/,
O=C1[C@@H]2Cc3c([nH]c4ccccc34)CN2C(=O)CN1CCCO,.,.,/,/,
CN1CCC(OC(=O)c2ccccc2)CC1,.,.,/,/,
Cc1cc(C)cc(C(=O)NCCC(=O)N2CCC3(CC2)NCCc2[nH]cnc23)c1,.,.,/,/,
CC(C)c1cc(C(=O)N2CCCC(Nc3ccc(F)cc3)C2)n[nH]1 (stereo not given),.,.,/,/,
Cc1cccc(NC(=O)c2c(O)c3ccccc3n(C)c2=O)c1,/,.,/,/,
N#C/C(=C\c1ccc(-c2cccc([N+](=O)[O-])c2)o1)C(=O)Nc1nc(-c2cccs2)cs1,6.77,.,.,.,CHO-K1 ctr=16.7;KCNQ1 sel pot=.;KCNQ2 pot conf=.;Kir21 spec=.
c1ccc(-c2nccc3ccccc23)cc1,.,.,/,/,
CCCCOc1ccc(C2/C(=C(/O)c3ccc4c(c3)CC(C)O4)C(=O)C(=O)N2CCCN2CCOCC2)cc1OC (stereo not given),/,.,/,/,
Cc1ccc2cc(C#N)c(NCCNC(=S)NCCCN(C)C)nc2c1C,/,.,/,/,
CCOC(=O)c1c(C=O)c(C)n(Cc2ccc(C)cc2)c1C,/,.,/,/,
COC(=O)C1=CN(Cc2ccc(OC)cc2)C=C(C(=O)OC)C1c1ccsc1,/,.,/,/,
